Whole data set: some 81,000 sequences, median “one-hybrid fitness for binding NBS DNA” near -0.1, cut for the highest 2% near 0.36. The full list was thinned out, with the highest values kept by preference.
B1: Caulobacter ParB omega fusion; a variant is named by its letters at X, in order, B8GW30 (parent)
chain: MESVVVGEPGMSEGRRGLGRGLSALLGEVDAAPAQAPGEQLGGSREAPIEILQRNPDQPRRTFREEDLEDLSNSIREKGVLQPILVRPSPDTAGEYQIVAGERAWRAAQRAGLKTVPIMVRELDDLAVLEIGIIENVQRADLNVLEEALSYKVLMEKFERTQENIAQTIGKSXSHVANXMRLLXLPDEVQSYLVSGELTAXHARAIAAAADPVALAKQIIEGGLSVRETEALARKAPNLSAGKSKGGRPPRVKDTDTQALESDLSSVLGLDVSIDHRGSTGTLTITYATLEQLDDLCNRLTRGI

Variants of: B1
Assay: one-hybrid fitness for binding NBS DNA (the Noc-binding site; scaled: cognate 1, non-cognate 0); higher = stronger binding
Conditions: with NBS DNA site
Outline: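 Bacterial one-hybrid selection in E. coli USO rpoZ- hisB- pyrF- with a HIS3 reporter carrying the site 19 bp from the promoter, screening Caulobacter ParB libraries with four specificity codons randomised (NNS). Cells grew 48 hours at 37°C on M9-minus-histidine plus 0.1 mM IPTG and 5 mM 3-AT. Plasmids before and after selection were Illumina-sequenced, three replicate libraries pooled, and variants under 10 reads dropped. Fitness is the log change in variant-to-wild-type read ratio, rescaled to cognate 1, non-cognate 0.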

one-hybrid fitness for binding NBS DNA, 0.39:
RVSS

one-hybrid fitness for binding NBS DNA, 0.22:
QSRE

one-hybrid fitness for binding NBS DNA, 0.561:
KRSR

one-hybrid fitness for binding NBS DNA, 0.724:
RTKT

one-hybrid fitness for binding NBS DNA, 0.369:
QCRE
QLGT

one-hybrid fitness for binding NBS DNA, 0.27:
QTGQ

one-hybrid fitness for binding NBS DNA, 0.557:
KRGR

one-hybrid fitness for binding NBS DNA, 0.558:
QCGT

one-hybrid fitness for binding NBS DNA, 0.479:
RTKA

one-hybrid fitness for binding NBS DNA, 0.514:
RKKA

one-hybrid fitness for binding NBS DNA, ≤ 0.2:
YEPF
HTTL
YPNR
EHEC
THMK
KSWR
KPGR
KSHR
DRQR
KCGR
KCHR
KCQR
KPWR
NSRQ
TYKN
HHDR
DNHG
KCER
DRLR
KCLR
KCSR
NRSR
KSER
IRGF
QCPH
TMHT
NRCR
KRRD
KPYR
KCIR
KCCR
KCYR
GERG
HQHR
VMTL
CRHA
HMKG
THLW
GMMA
QTYE
QPRE
QRVE
QTDE
QTVE
DNPC
TLCS
AKQC
YPSA
VEHK
IPPG
NQDG
HSKR
CSCG
RDNI
RVSC
RVSF
RVSN
RVSP
RVSH
RVSD
TKDA
NVIT
NCKE
GYMR
VACG
GAQH
LKVD
RPFR
RKFQ
RFFR
RKFK
RKAN
PSEM
VQGT
EMAT
MADF
PISS
CTLV
YGYV
RTVK
RTVD
EDMY
WWLN
RCEN
DHID
PMHC
TEPL
PAKT
PFVA
GVMR
QQVN
QQVP
DFWV
PKQR
TNGR
DAAG
CWHR
QAGN
QSGN
QLGH
QSGD
DRLC
AHIW
CMMG
SQTP
CRSF
KPEL
QPGT
QHGP
LTNG
SHCL
DTQK
GMQY
SYPN
QRIN
QRPD
QRPP
TLDA
VTHW
PTMM
REHM
TEDC
MFLM
WPQL
QDTP
SAMV
RFKA
RTPA
RPKA
RTVA
RKVA
VDGR
KWPI
RNIK

one-hybrid fitness for binding NBS DNA, 0.343:
QHGS
RSKA

one-hybrid fitness for binding NBS DNA, 0.239:
KRPR

one-hybrid fitness for binding NBS DNA, 0.405:
QTRE

one-hybrid fitness for binding NBS DNA, 0.811:
QQKT

one-hybrid fitness for binding NBS DNA, 0.376:
RCFR

one-hybrid fitness for binding NBS DNA, 0.443:
RKFR

one-hybrid fitness for binding NBS DNA, 0.327:
RIKA

one-hybrid fitness for binding NBS DNA, 0.546:
QRIS

one-hybrid fitness for binding NBS DNA, 0.661:
KRNR

one-hybrid fitness for binding NBS DNA, 0.385:
QSGT
QHGT

one-hybrid fitness for binding NBS DNA, 0.222:
KQKT

one-hybrid fitness for binding NBS DNA, 0.55:
KRCR

one-hybrid fitness for binding NBS DNA, 0.319:
KRRK

one-hybrid fitness for binding NBS DNA, 0.423:
RCKA

one-hybrid fitness for binding NBS DNA, 0.356:
RTKQ
QQKF

one-hybrid fitness for binding NBS DNA, 0.336:
KRDR

one-hybrid fitness for binding NBS DNA, 0.297:
QCKE

one-hybrid fitness for binding NBS DNA, 0.578:
KRWR

one-hybrid fitness for binding NBS DNA, 0.207:
QRYE

one-hybrid fitness for binding NBS DNA, 0.223:
KCNR

one-hybrid fitness for binding NBS DNA, 0.335:
RLMT
QRIH

one-hybrid fitness for binding NBS DNA, 0.342:
QAGS

one-hybrid fitness for binding NBS DNA, 0.331:
QIGT

one-hybrid fitness for binding NBS DNA, 0.712:
RRKA

one-hybrid fitness for binding NBS DNA, 0.545:
KRYR

one-hybrid fitness for binding NBS DNA, 0.456:
KRLR

one-hybrid fitness for binding NBS DNA, 0.616:
KRHR

one-hybrid fitness for binding NBS DNA, 0.439:
RVSR

one-hybrid fitness for binding NBS DNA, 0.368:
KRER
QRKE

one-hybrid fitness for binding NBS DNA, 0.461:
QRPS

one-hybrid fitness for binding NBS DNA, 0.31:
RTKC

one-hybrid fitness for binding NBS DNA, 0.597:
RKAR

one-hybrid fitness for binding NBS DNA, 0.322:
RKAH
QLGS

one-hybrid fitness for binding NBS DNA, 0.552:
KRQR

one-hybrid fitness for binding NBS DNA, 0.393:
RTVT
QQVT

one-hybrid fitness for binding NBS DNA, 0.787:
KRRR

one-hybrid fitness for binding NBS DNA, 0.249:
RKWA

one-hybrid fitness for binding NBS DNA, 0.37:
QAGT

one-hybrid fitness for binding NBS DNA, 0.463:
RVST

one-hybrid fitness for binding NBS DNA, 0.378:
KRIR
QTKE

one-hybrid fitness for binding NBS DNA, 0.64:
QTGT

one-hybrid fitness for binding NBS DNA, 0.312:
QTGY

— a collection of fitness landscapes (doi:10.1016/j.celrep.2020.107928)
